# NS1 function inh: qHTS Assay for Inhibitors of Influenza NS1 Protein Function; Potency, µM (doses to about 46.1 µM), without a hit: at the highest dose activity, positive = more growth; 270,000 compounds, 0.4% hits; calls by dose curve; further: potency means the concentration at half of the fitted maximal effect; actives are rising curves; nearly all actives have a fitted effect of over 50% in size
#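 A cell-based growth assay was used: compounds that relieve NS1-induced slow growth of budding yeast raise OD600. Assay medium was yeast nitrogen base with ammonium sulphate and -URA supplement, pH 6.0, with 2% galactose.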
# Shiga inhibitor: A qHTS for Small Molecule Inhibitors of Shiga Toxin; Vero cells, Shiga toxin protein synthesis inhibition reporter; inhibition, % at 38.7 µM; 290,000 compounds, 9.2% hits; in the data active means inhibition mostly above about 28%, no sharp cut-off; inactive means mostly below about 43%; further: 0% is about no effect
# Pf growth 96h: Primary qHTS for delayed death inhibitors of the malarial parasite plastid, 96 hour incubation. P. falciparum luciferase reporter growth, 96 h. Potency, µM (doses to about 28.7 µM), for the others: top-dose activity change, negative = inhibition, most hits filed as inhibitors. 320,000 compounds, 6.9% hits. AID 504834, 2011; further: potency means the concentration at half of the fitted maximal effect; on the % scale 0 is the no-effect control and ±100 the full control effect
#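 Compounds incubated with erythrocytes infected by luciferase-expressing P. falciparum (2% hematocrit, 0.05% parasitemia final) for 96 hours, 37 C in 5% CO2. Growth inhibition scored as decreased luciferase luminescence.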
# CHX counter: Cycloheximide Counterscreen for Small Molecule Inhibitors of Shiga Toxin | cell reporter, cycloheximide protein synthesis inhibition counterscreen | max response, % | 300,000 compounds, 12% hits; in the data active means max response mostly above about 13%, no sharp cut-off; inactive means mostly below about 14%; further: read at 38.3 µM for the half of the compounds with a filed dose; 0% is about no effect
# Pf growth 48h: Primary qHTS for delayed death inhibitors of the malarial parasite plastid, 48 hour incubation | 310,000 compounds, 5.9% hits | Potency, µM (titrated, usually from 28.7 µM), for inactives: at the top dose activity change, negative = inhibition, most hits filed as inhibitors | P. falciparum luciferase growth in erythrocytes, 48 h; further: potency means the concentration at half of the fitted maximal effect; on the % scale 0 is the no-effect control and ±100 the full control effect
#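 A one-generation exposure of luciferase-tagged malaria parasites in RPMI 1640/Albumax erythrocyte culture, 37 C and 5% CO2. Inhibition is inferred from decreased luminescence after adding detection reagent.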
# Sm TGR block: qHTS Assay for the Inhibitors of Schistosoma Mansoni Peroxiredoxins; Schistosoma mansoni thioredoxin glutathione reductase (TGR), Q962Y6; purified TGR, DTNB reduction, TNB absorbance 405 nm; Potency, µM (titrated, usually from 114 µM), inactives show at the top dose activity change, negative = inhibition, actives largely listed as inhibitors; 360,000 compounds, 3% hits; further: potency means the concentration at half of the fitted maximal effect; on the % scale 0 is the no-effect control and ±100 the full control effect; nearly all actives have a fitted effect of over 60% in size
#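 Kinetic colorimetric format: TGR-catalysed, NADPH-driven DTNB reduction monitored via TNB absorbance. Enzyme dispensed at 20 nM; compound exposure 15 min at room temperature before reaction start.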
# An asterisk follows results filed as active; i = inactive; ? = inconclusive; . = not tested or not shown; [ ] = remark or other dose. Rows were chosen to be rich in hits. Some 21% of all compounds tested hit in one or more screens of this group. Unless noted, the call rests on the fitted dose curve; in most records, active means well fitted curve in the direction sought with a large enough effect; inconclusive means small, poorly fitted or top-dose-only effect, or another doubt; inactive means no such curve, though single readings can be large; an effect the other way counts as inactive or inconclusive.
SMILES,NS1 function inh,Shiga inhibitor,Pf growth 96h,CHX counter,Pf growth 48h,Sm TGR block
Cc1ccccc1-n1c(SCC(=O)c2cc(C)n(C)c2C)nnc1-c1cccnc1,16%,-8,?,5,.,-22%
Cc1c(C(=O)NCc2ccccc2Cl)sc2nc3n(c(=O)c12)CCC3,.,.,.,.,.,-6%
O=S(=O)(Nc1cccc2cccnc12)c1ccccc1O,.,11,.,5,.,.
COc1ccc(CNC(=O)Nc2cccc(C)c2)cc1,-12%,78,15%,22*,125%,2%
CCC1CCCCN1C(=O)CCNC(=O)Cn1cnc2ccccc2c1=O (centres undefined),16%,-1,23%,-1,-2%,-1%
Cc1ccc(S(=O)(=O)N2CCCCC2)cc1NC(=O)CCCOc1ccccc1,.,.,?,.,?,-1%
Cc1ccc(CNC(=O)CSCc2ccccc2)cc1,-5%,71*,13%,29*,42%,1%
Cc1[nH]n(-c2ccccc2)c(=O)c1C(=O)Nc1ccccc1,-10%,31,4%,16*,45%,4%
COc1cc(OC)cc(C(=O)Nc2ccc(C(=O)NCC3CCCO3)cc2)c1 (centres undefined),2%,-10,?,-1,?,13%
CC1(C)Cc2c(C#N)c(NCCO)nc(-c3ccco3)c2CO1,5%,-15,?,1,?,3.5µM*
COc1ccc(NC(=O)CCN2C(=O)c3ccccc3S2(=O)=O)cc1,12%,12,3%,19,7%,0%
CCn1c(CNC(=O)c2ccc(OC)cc2)nnc1SCC(=O)Nc1ccc(OC)cc1,.,.,.,.,.,9%
COCc1cc(=O)n2[nH]c(N)nc2n1,-8%,3,?,-2,10µM*,-18%
CC(C)(C)OC(=O)NCCCC[C@H](NC(=O)c1nc[nH]c1C(=O)NCC(=O)OCc1ccccc1)C(=O)OC(C)(C)C,?,-3,0%,-2,?,0%
Cc1cccc(NC(=O)c2cc(-c3c(C)cc(C)cc3O)n[nH]2)c1,5%,51*,15µM*,28,0%,-1%
CC(=O)Nc1cccc(NC(=O)c2ccc3[nH]c(C)c(C)c3c2)c1,8%,56*,63%,20*,61%,-2%
CCCC(=O)C1=C(O)C(C(=O)OC)C(C)(C)CC1=Nc1ccc(N)cc1 (centres undefined),-1%,16,?,-1,?,0%
CN(C)c1oc(/C=C/c2ccccc2)nc1C#N,-1%,48*,66%,44*,106%,-3%
CNC(=O)CSc1nnc(NC(=O)Nc2ccccc2)s1,.,.,.,.,.,-3%
CCN1CCN(CCCNC(=O)CN2C(=O)c3cccnc3Oc3ccc(Cl)cc32)CC1,-2%,-8,?,-6,2%,-6%
Cc1[nH]c2ccc(C(=O)NCCCN3CCN(C)CC3)cc2c1C,-5%,9,12µM*,-4,-14%,-2%
COc1ccc(-c2sc3cc(OC)c(OC)cc3c2C#CC2(O)CCCCC2)cc1,.,.,?,.,?,8.9µM*
Fc1ccc(NC(=S)NC2CCN(Cc3ccccc3)CC2)cc1,3%,2,0%,-4,-9%,.
C=CCSc1n[nH]c(-c2ccccc2)n1,-12%,51*,47%,30*,.,7%
CCCn1c(N)c(C(=O)CSc2nnc(C3CC3)n2-c2ccccc2)c(=O)[nH]c1=O,.,.,10µM*,.,?,0%
SMILES,NS1 function inh,Shiga inhibitor,Pf growth 96h,CHX counter,Pf growth 48h,Sm TGR block
COc1ccccc1C1CC(c2ccccc2)=NN1C(=S)Nc1ccccc1 (centres undefined),.,5,?,14,3.3µM*,0%
CN(C)C(CNc1ncnc2sc3c(c12)CCCC3)c1ccco1 (centres undefined),.,20,8%,15*,-5%,-12%
CN(C)CCCNC(=O)c1ccc(-c2nc(-c3ccc(Cl)cc3)cs2)cc1,-130%,-18,1.5µM*,-10,2.6µM*,19%
O=C(CCN1C(=O)c2ccccc2S1(=O)=O)Nc1ccccc1,1%,-5,35%,1,11%,-9%
O=C(c1ccc(CS(=O)Cc2ccc(Cl)cc2)o1)N1CCN(c2ccccc2F)CC1 (centres undefined),3%,-2,?,32,100%,?
O=c1[nH]c(=S)[nH]c2c1CN(CCCN1CCOCC1)CN2,0%,.,.,.,.,.
Cc1ccc(S(=O)(=O)N(C)CCCC(=O)Nc2ccc(C)cc2C)cc1,-7%,-12,-15%,-3,8%,3%
CCOc1ccc(CNC(=O)c2ccc3c(Cl)c4c(nc3c2)CCCC4)cc1,.,.,.,.,.,2%
Cc1ccc(NC(=O)C2COc3ccccc3O2)cc1S(=O)(=O)N1CCCCC1 (centres undefined),.,.,?,.,9.3µM*,-2%
Cc1nn(-c2ccccc2)c(N)c1Sc1ccc([N+](=O)[O-])cc1,-42%,12,?,20*,13%,-10%
COc1ccc(NC(=O)c2c(Cl)nc3ccccn23)cc1,-17%,74*,103%,32*,147%,0%
CCOc1ccccc1N1C(=O)CC(Sc2n[nH]c(-c3ccccc3)n2)C1=O (centres undefined),-52%,-10,-15%,-1,-20%,0.56µM*
O=C(NCCN1CCOCC1)c1cc(-c2ccc(F)cc2)nc2ccccc12,.,.,-14%,.,?,-4%
Cc1cccc(/C(N)=N/OC(=O)c2ccncc2)c1,-9%,68*,?,46*,79%,0%
COc1ccccc1NC(=O)COn1nnc2ccc(S(=O)(=O)N3CCOCC3)cc21,.,46,-4%,6,-10%,7%
CCOC(=O)C1=C(O)/C(=C/c2ccc(-c3ccccc3C(=O)O)o2)SC1=Nc1ccc(C)cc1,-65%,-6,0.93µM*,-2,?,?
O=C(Nc1nccs1)c1cn2ccccc2n1,-5%,-19,63%,10,-19%,2%
CCOc1ccccc1OCCC(=O)N1CCN(S(=O)(=O)c2ccccc2[N+](=O)[O-])CC1,.,.,?,.,12µM*,-10%
Clc1nc(Nc2ccccc2)nc(Nc2ccccc2)n1,-3%,22,36%,25*,0%,-10%
CCOc1ccc(NC(=O)c2c(NCc3cccs3)sc3c2CCCCC3)cc1,.,.,.,.,.,7.9µM*

# High-throughput results: PubChem, National Center for Advancing Translational Sciences (NCATS)
